Only some compounds are listed: those with a hit (about 3.7% of all), similar ones and a draw of the others.
tim10-1 inh = tim10-1 yeast growth inhibition | S. cerevisiae tim10-1 ts strain growth, BacTiter-Glo, 24 h | inhibition, % at 20 µM | actives 2.2% (n = 330,000) | AID 463190;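 active means inhibition of at least 40%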;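 further: mutant grown at 25 °C; 0% = DMSO wells with yeast and 100% = wells holding no yeast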
tim23-1 inh = tim23-1 yeast growth inhibition | S. cerevisiae tim23-1 growth, BacTiter-Glo luminescence, 24 h | inhibition, % at 20 µM | actives 1.3% (n = 330,000);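 active means growth inhibition of the mutant yeast at or above 50%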;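 further: temperature-sensitive mutant grown at 25 °C; plate controls were DMSO-treated mutant yeast for no effect and medium wells lacking yeast for full effect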
TIM10 inh = TIM10 yeast growth inhibition; S. cerevisiae TIM10 strain growth, BacTiter-Glo luminescence, 24 h; inhibition, % at 10 µM; actives 1.4% (n = 330,000);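 active means inhibition of 40% or more at the single tested concentration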;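 further: wild-type TIM10 isogenic control strain grown at permissive 25 °C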
PfHsp90 set2 = inhibits growth of yeast expressing Plasmodium falciparum Hsp90. S. cerevisiae expressing PfHsp90, BacTiter-Glo ATP, 48 h; yeast lacking PDR1 and PDR3 efflux regulators. inhibition, % at 9.4 µM. actives 0.32% (n = 310,000);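 active means every replicate shows inhibition above about 80%, whatever the replicate mean, limit read from the data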;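 further: 0% = DMSO neutral controls and 100% = 20 µM radicicol positive controls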
NLRP3 yeast inh = blocks the NALP3 inflammasome reconstituted in yeast; AID 2825; actives 0.39% (n = 330,000); Yeast reconstituted NLRP3/ASC/caspase-1, beta-gal luminescence, 24 h; inhibition, % at 10 µM;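 active means inhibition of 50% or more; inactive means inhibition below 50%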;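 further: plate controls were induced DMSO wells for no effect and uninduced yeast grown without galactose for full effect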
NALP3 yeast conf = NALP3 inhibition confirmation in yeast; AID 435006; shares compounds with NLRP3 yeast inh; actives 81% (n = 1,300); inhibition, % at 10 µM; yeast expressing human NALP3, luminescence; in the data active means inhibition above about 48%
Casp1 ASC ctr = counter-screen for NALP3 inhibitors: yeast caspase-1-ASC. shares compounds with NLRP3 yeast inh. yeast expressing Caspase-1-ASC, luminescence counter screen. inhibition, % at 10 µM. actives 66% (n = 1,000). AID 488784
NALP3 retest = yeast NALP3 inhibition, confirmed on retest; inhibition, % at 10 µM; actives 53% (n = 1,000); shares compounds with NLRP3 yeast inh; yeast expressing human NALP3, luminescence read-out
* marks the source's active call; other numbers are inactive results; · = no result given. Unless noted, no stated cut-off is given here; in the data, active means inhibition above about 50%; inactive means the rest.

SMILES	tim10-1 inh	tim23-1 inh	TIM10 inh	PfHsp90 set2	NLRP3 yeast inh	NALP3 yeast conf	Casp1 ASC ctr	NALP3 retest
Cn1c(=O)c2c(nc(C(O)c3ccccc3)n2C)n(C)c1=O (stereo not given)	·	·	·	13	·	·	·	·
CCCN(CCC)c1nc(-c2ccccn2)nc2ccccc12	17	-21	32	-4	50*	76*	·	·
O=S(=O)(c1cnc(Cl)c(Br)c1)N1CCCCCC1	11	-1	-3	4	53*	55*	35	25
O=C(COc1ccc(Cl)cc1)NCc1nnc(SCC(=O)NC2CCCC2)o1	11	-2	-14	11	-5	·	·	·
NC(=O)N/N=C/c1sc(N2CCCCC2)nc1-c1cccs1	9	31	36	-15	23	·	·	·
NCCc1nnc(SCC(=O)Nc2ccc(Br)cc2)o1	8	10	0	16	58*	70*	53*	49
CCC1(C)Cc2ccccc2C(=S)N1 (stereo not given)	18	-3	-1	-15	18	·	·	·
CS(=O)(=O)N1CCC(Oc2cccc(C(=O)NCCCC3CCCC3)c2)CC1	27	27	8	15	20	·	·	·
COc1cccc(/C=C2\CCc3ccccc3C2=O)c1	28	38	10	-6	34	·	·	·
COC(=O)c1sc(NC(=O)CN2CCN(c3cccc(Cl)c3)CC2)c(C(=O)OC)c1C	·	·	·	-9	·	·	·	·
O=C(CSc1ncn(-c2ccccc2)n1)Nc1ccc(Br)cn1	23	29	4	3	75*	76*	69*	50*
Cc1cccc(CNC(=O)c2ccccc2NC(=O)C2=CSCCO2)c1	21	15	0	-25	18	·	·	·
O=C(COC(=O)c1c[nH]c2ccccc12)NC1CCCCC1	4	13	4	13	0	·	·	·
COc1ccc(Cl)cc1Nc1nnc(-c2ccncc2)s1	-23	-5	-24	-22	4	·	·	·
CCOC(=O)c1ccc2c(c1)NCc1cccc(OC)c1O2	17	22	3	-1	54*	63*	46	42
Cc1cc(NC2CCCCC2)nc(-c2ccccc2O)n1	37	28	27	-14	5	·	·	·
CCN(CC)CCN(C(=O)c1ccc2c(c1)CCCC2)c1nc2ccc(C)cc2s1	37	46	26	15	24	·	·	·
CC(/C=N/Nc1nc(C)cc(=O)[nH]1)=C\c1ccccc1	29	13	17	·	18	·	·	·
CCc1ccc2oc(-c3cc(N)ccc3O)nc2c1	14	7	24	-10	18	·	·	·
COC(=O)c1cc(C(=O)c2cccc(Cl)c2Cl)cn1C	0	17	-10	-8	61*	73*	63*	46
CSc1ccc(-c2cc(=O)c3ccccc3o2)cc1	30	36	-2	2	62*	63*	53*	62*
CCOc1ccc(C(=O)NC(=S)NCc2cccnc2)cc1[N+](=O)[O-]	4	6	0	26	10	·	·	·
O=C(NC1CCCCC1)C1CCCN1S(=O)(=O)c1ccc(Cl)cc1 (stereo not given)	9	23	-14	16	12	·	·	·
CC(C)(C)NC(=O)[C@]1(C)CCC[C@@]2(C)C3CC[C@@]4(C)C[C@]3(CCC21)CC4=O (stereo not given in full)	17	24	9	19	52*	42	44	42
C[C@]12CCC(=O)C[C@@H]1CC[C@@H]1[C@@H]2CC[C@]2(C)[C@@H](C(=O)COC(=O)CCC(=O)O)CC[C@@H]12	24	26	5	21	54*	77*	51*	47
SMILES	tim10-1 inh	tim23-1 inh	TIM10 inh	PfHsp90 set2	NLRP3 yeast inh	NALP3 yeast conf	Casp1 ASC ctr	NALP3 retest
COc1ccc(OC)c(S(=O)(=O)Nc2cc3c(cc2N2CCCC2)n(C)c(=O)c(=O)n3C)c1	12	-1	0	-6	8	·	·	·
CN(C)c1ccc(N=Nc2cccc(F)c2)cc1	27	31	-3	-7	52*	43	51*	39
Cc1nc(SCC(=O)NC2CCCC2)c2c(C)c(C)sc2n1	2	18	-7	-11	54*	56*	38	29
O=C(CN1CCCCCCC1)Nc1cc(Cl)cc(Cl)c1	5	20	-12	0	51*	23	·	·
CC(=O)n1cc([C@@H]2C=C(C(=O)NCc3ccccc3)O[C@H](OCCCCO)C2)c2ccccc21	5	26	5	-2	89*	40	5	23
COc1ccc(C(=O)c2ccccc2)c(OCC(=O)NC2CC2)c1	-4	-1	-20	11	52*	70*	·	·
CN(C(=O)c1cccc(NC(=O)Cc2cccc(NC(=O)C3CCCN(C(=O)c4ccccc4)C3)c2)c1)C1CCC1 (stereo not given)	·	·	·	11	·	·	·	·
Cc1cc(N2CCOCC2)n2nc(-c3cccc(F)c3)cc2n1	12	17	3	11	26	·	·	·
CCOc1cc(/C=N/Nc2ccccc2Cl)ccc1OCC(=O)O	·	·	·	21	·	·	·	·
Cc1nc2ccccc2n1Cc1ccccc1	5	2	7	4	9	·	·	·
Cc1ccc(-c2cnn(-c3cccc(C(F)(F)F)c3)c2N)cc1	13	9	-3	12	57*	66*	49	31
Cc1ccc(OCCn2c(=S)[nH]c3ccccc32)c(C(C)C)c1	14	39	38	19	75*	81*	56*	50
Cc1ccc2oc(C(=O)N3CCCCCC3)c(C)c2c1	8	33	-15	-2	53*	62*	59*	52*
O=S(=O)(c1ccc(N2CCCC2)cc1)C(F)(F)F	6	21	6	-6	56*	59*	59*	46
O=C(O)c1c(C(=O)O)c(-c2ccc(F)cc2)n2c1CCC2	1	9	-18	3	12	·	·	·
C/C(=N\NC(N)=S)c1ccc(-n2ccnc2)cc1	10	15	-4	-17	6	·	·	·
CCN1CCN(c2nc(-c3ccccn3)nc3ccccc23)CC1	-35	-98	-24	·	14	·	·	·
Cc1ccc(C(=O)/C=C2/NC(=O)CS2)cc1	11	44	38	14	61*	67*	52*	54*
Cc1c(C=O)c2ccccn2c1C(=O)c1ccccc1	17	32	-17	14	56*	59*	55*	41
COc1cc2c(cc1OC)C(C(=O)Nc1ccc(F)c(Cl)c1)CC(=O)N2 (stereo not given)	7	-5	-2	-4	8	·	·	·
Cc1ccccc1C1C(C#N)=C2N=C(N)c3c(sc4c3CCCCC4)N2C2=C1C(=O)CC(C)(C)C2 (stereo not given)	33	37	10	·	5	·	·	·

Screens (PubChem BioAssay)
